{"source": "paper PMC4336329", "about": "(PLoS ONE, 2015)", "note": "Among all 310,000 compounds or so, about 14,000 (4.5%) showed an effect of 50% or more. The effect is printed as a negative number. The list comes from a sample in which strong results are over-represented; it also holds similar structures and randomly drawn compounds."}
{"target": "human ether-à-go-go-related gene (hERG) potassium channel (human, UniProt Q12809)", "sequence (Q12809 whole entry, looked up)": "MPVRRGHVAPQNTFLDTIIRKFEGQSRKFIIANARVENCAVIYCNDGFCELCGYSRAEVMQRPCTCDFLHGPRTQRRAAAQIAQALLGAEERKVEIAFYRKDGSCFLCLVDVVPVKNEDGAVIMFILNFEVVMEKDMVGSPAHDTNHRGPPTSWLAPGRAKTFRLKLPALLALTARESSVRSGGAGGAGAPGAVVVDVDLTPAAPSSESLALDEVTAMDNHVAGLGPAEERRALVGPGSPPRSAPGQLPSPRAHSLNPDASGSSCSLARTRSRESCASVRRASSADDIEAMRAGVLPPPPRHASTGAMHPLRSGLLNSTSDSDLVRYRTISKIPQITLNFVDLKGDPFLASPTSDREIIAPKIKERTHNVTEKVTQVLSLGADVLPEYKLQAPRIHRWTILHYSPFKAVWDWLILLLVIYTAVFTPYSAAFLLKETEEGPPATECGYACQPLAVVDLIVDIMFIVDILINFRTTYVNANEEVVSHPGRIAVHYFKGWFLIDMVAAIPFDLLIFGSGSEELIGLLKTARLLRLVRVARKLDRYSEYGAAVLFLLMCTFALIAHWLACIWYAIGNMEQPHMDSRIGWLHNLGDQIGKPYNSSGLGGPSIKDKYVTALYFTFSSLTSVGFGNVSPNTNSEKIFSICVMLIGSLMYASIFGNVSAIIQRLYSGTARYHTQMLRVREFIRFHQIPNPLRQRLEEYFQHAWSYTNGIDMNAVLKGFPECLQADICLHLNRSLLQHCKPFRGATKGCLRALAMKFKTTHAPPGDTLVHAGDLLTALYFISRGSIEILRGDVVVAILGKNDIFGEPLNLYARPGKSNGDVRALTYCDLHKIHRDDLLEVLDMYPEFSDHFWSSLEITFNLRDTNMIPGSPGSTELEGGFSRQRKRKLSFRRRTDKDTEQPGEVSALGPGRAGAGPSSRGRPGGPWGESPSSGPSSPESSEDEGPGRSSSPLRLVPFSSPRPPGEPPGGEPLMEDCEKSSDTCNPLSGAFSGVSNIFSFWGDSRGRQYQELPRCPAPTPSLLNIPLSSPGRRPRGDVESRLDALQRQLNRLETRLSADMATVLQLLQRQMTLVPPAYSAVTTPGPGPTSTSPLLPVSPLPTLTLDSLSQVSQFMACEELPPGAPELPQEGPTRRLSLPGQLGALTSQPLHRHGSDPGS", "assay": "primary screen, population patch clamp on CHO cells stably expressing hERG; higher = less effect of the substance", "units": {"hERG current change (%, negative = inhibition) at 10uM": "%"}}
{"molecule": "Cc1cccc(C2Nc3ccccc3C(=O)N2c2ccccc2)n1", "note": "(stereo not shown);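 note: peak tail current of the secondary pulse compared with the same well before compound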", "hERG current change (%, negative = inhibition) at 10uM": 4.41}
{"molecule": "CCOC(=O)N1CCC(NC(=O)CC2C(=O)NCCN2Cc2ccccc2)CC1", "note": "(stereo not shown)", "hERG current change (%, negative = inhibition) at 10uM": -1.48}
{"molecule": "CCCC(C)NC(=O)c1nc(-c2ccccc2)n(-c2ccccc2)n1", "note": "(stereo not shown)", "hERG current change (%, negative = inhibition) at 10uM": -55.7}
{"molecule": "Cc1cc(C)cc(-c2nnc(SCc3ccc(C(=O)O)cc3)o2)c1", "hERG current change (%, negative = inhibition) at 10uM": -74}
{"molecule": "O=C(CSc1cc(Cl)ccc1Cl)Nc1ccc(N2CCOCC2)cc1", "hERG current change (%, negative = inhibition) at 10uM": -58.3}
{"molecule": "O=C(c1cccc(C(F)(F)F)c1)C1CCCN(Cc2cccn2-c2ccccn2)C1", "note": "(stereo not shown)", "hERG current change (%, negative = inhibition) at 10uM": -83.5}
{"molecule": "O=C(NCCc1ccccc1)C(=O)NCC1CCCN1S(=O)(=O)c1ccccc1", "note": "(stereo not shown)", "hERG current change (%, negative = inhibition) at 10uM": -41.9}
{"molecule": "C/C(=C\\c1ccccc1)CN1CCC(C(=O)N2CCCCC2)CC1.O=C(O)C(=O)O", "hERG current change (%, negative = inhibition) at 10uM": -47.5}
{"molecule": "CCCn1nnc(NC(=O)c2ccc(Cl)cc2Cl)n1", "hERG current change (%, negative = inhibition) at 10uM": 2.23}
{"molecule": "COc1ccc(C(=O)NCCc2ccc(C)cc2)cc1OC1CCN(C(C)=O)CC1", "hERG current change (%, negative = inhibition) at 10uM": -4.05}
{"molecule": "Cn1c(=O)[nH]c(=O)c2c1nc(N1CCOCC1)n2CC(O)COc1ccccc1", "note": "(stereo not shown)", "hERG current change (%, negative = inhibition) at 10uM": 6.81}
{"molecule": "CCCCn1c(SCC(=O)c2ccccc2)nc2ccsc2c1=O", "hERG current change (%, negative = inhibition) at 10uM": 1.38}
{"molecule": "COc1ccc(C(=O)NC2CC3CCCC(C2)N3Cc2ccccc2)c(OC)c1", "note": "(stereo not shown)", "hERG current change (%, negative = inhibition) at 10uM": -26.5}
{"molecule": "O=C(c1cnc(-c2ccc(Cl)cc2)s1)c1ccc(Cl)cc1Cl", "hERG current change (%, negative = inhibition) at 10uM": 5.71}
{"molecule": "Cn1c(=O)c2c(ncn2CC(=O)N2CCN(c3ccccc3)CC2)n(C)c1=O", "hERG current change (%, negative = inhibition) at 10uM": 0.318}
{"molecule": "CCCC(=O)Nc1sc2c(c1C#N)CCCC2", "hERG current change (%, negative = inhibition) at 10uM": 4.29}
{"molecule": "CC(C(=O)N1c2ccc(F)cc2CCC1C)N1C(=O)c2ccccc2C1=O", "note": "(stereo not shown)", "hERG current change (%, negative = inhibition) at 10uM": 2.72}
{"molecule": "CSCCC(NC(=O)c1ccccc1Br)C(=O)N1CCN(C(C)=O)CC1", "note": "(stereo not shown)", "hERG current change (%, negative = inhibition) at 10uM": 8.22}
{"molecule": "O=C(Cn1c(NCCO)nc2ccccc21)NCCc1ccc(F)cc1", "hERG current change (%, negative = inhibition) at 10uM": 10.6}
{"molecule": "Cc1ccc2c(c1)S/C(=C\\c1cccc[n+]1C)N2CCO.[I-]", "hERG current change (%, negative = inhibition) at 10uM": -0.805}
{"molecule": "CCN1CCN(CCc2nc3cc(NC(=O)COc4ccc(Cl)cc4)ccc3n2C)CC1", "hERG current change (%, negative = inhibition) at 10uM": -67.6}
{"molecule": "COc1cccc(C(=O)NC2CCN(CC(=O)Nc3cccc(C)c3C)CC2)c1", "hERG current change (%, negative = inhibition) at 10uM": 32.2}
{"molecule": "CCOC(=O)C1(Cc2ccccc2C)CCCN(S(C)(=O)=O)C1", "note": "(stereo not shown)", "hERG current change (%, negative = inhibition) at 10uM": 16.5}
{"molecule": "O=C(CN1CCC(NC(=O)c2ccccc2F)CC1)Nc1ccc2c(c1)OCO2", "hERG current change (%, negative = inhibition) at 10uM": -41.7}
{"molecule": "Cc1ccccc1-c1nn(-c2ccccc2)cc1C(=O)NCC(c1ccco1)N1CCCC1", "note": "(stereo not shown)", "hERG current change (%, negative = inhibition) at 10uM": -14.3}
{"molecule": "CCOC(=O)c1c(C)n(CC(O)CN(CC)CC)c2cc(Br)c(OC)cc12.Cl", "note": "(stereo not shown)", "hERG current change (%, negative = inhibition) at 10uM": -26.9}
{"molecule": "CCn1cc(C(=O)N2CCCC2)c(=O)c2cc(S(=O)(=O)N3CCC(C)CC3)ccc21", "hERG current change (%, negative = inhibition) at 10uM": 6.02}
{"molecule": "Cc1ccc(S(=O)(=O)NCc2ccc(C(=O)N3CCN(c4ccccn4)CC3)cc2)cc1", "hERG current change (%, negative = inhibition) at 10uM": -33.6}
{"molecule": "C=CCn1c(=O)c2c(nc3n2CCCN3CCc2ccc(OC)c(OC)c2)n(C)c1=O", "hERG current change (%, negative = inhibition) at 10uM": -79.6}
{"molecule": "COc1ccc(C(=O)N2CCN(c3cccc(Cl)c3)CC2)cc1", "hERG current change (%, negative = inhibition) at 10uM": -36}
{"molecule": "O=S1(=O)N=C(N(CCO)/N=C/c2ccc(Br)cc2)c2ccccc21", "hERG current change (%, negative = inhibition) at 10uM": 15}
{"molecule": "Cc1nc(SCC(=O)Nc2cccc(C(=O)O)c2)n[nH]1", "hERG current change (%, negative = inhibition) at 10uM": 24.9}
{"molecule": "CCCNC(=O)N1[C@H]2CC[C@@H]1C(C(=O)OC)=C(c1ccc(OC(F)(F)F)cc1)C2", "hERG current change (%, negative = inhibition) at 10uM": -27.4}
{"molecule": "Brc1ccc(OCc2cn3ccccc3n2)cc1", "hERG current change (%, negative = inhibition) at 10uM": -7.75}
{"molecule": "COc1cc(OC)cc(C(=O)NCC2CCCN(Cc3ccc(SC)cc3)C2)c1", "note": "(stereo not shown)", "hERG current change (%, negative = inhibition) at 10uM": -72.3}
{"molecule": "O=C1CSC(c2ccccc2[N+](=O)[O-])N1CCc1ccccc1", "note": "(stereo not shown)", "hERG current change (%, negative = inhibition) at 10uM": -41}
{"molecule": "Fc1cccc(CNCCc2c[nH]c3ccccc23)c1.O=C(O)C(=O)O", "hERG current change (%, negative = inhibition) at 10uM": -7.63}
{"molecule": "CC1(C)CC(=O)C2=C(C1)OC1=C(C(=O)CC(C)(C)C1)C2c1ccccc1", "hERG current change (%, negative = inhibition) at 10uM": 16.9}
{"molecule": "Cc1cccc(-c2cc(C(=O)Nc3cccnc3)c3ccccc3n2)c1", "hERG current change (%, negative = inhibition) at 10uM": -21.2}
{"molecule": "Cc1ccc(S(=O)(=O)N2CCN(C(=O)c3cc(=O)c4ccccc4o3)CC2)cc1", "hERG current change (%, negative = inhibition) at 10uM": -55}
{"molecule": "Cc1noc(C)c1C(=O)NCCc1ccccc1", "hERG current change (%, negative = inhibition) at 10uM": 0.324}
{"molecule": "Cl.O=C(NCCc1ccccn1)c1cc(-c2cccc3ccccc23)nc2ccccc12", "hERG current change (%, negative = inhibition) at 10uM": -27.1}
{"molecule": "CCOC(=O)C1(CCCc2ccccc2)CCN(C(=O)COC)CC1", "hERG current change (%, negative = inhibition) at 10uM": -25.9}
